# Compound activity (PubChem)
# Rows were chosen to be rich in hits. Some 2.6% of all compounds tested hit in one or more screens of this group.
# ABHD5 PLIN5 PPI: blocks binding of human ABHD5 to perilipin-5; Q00G26+Q8WTS1; hit rate 0.78% among 360,000; inhibition, % at 4 µM; Split G. princeps luciferase complementation, luminescence, 4 h;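 active = inhibition above the mean inhibition across every tested compound plus 3 SD, cut at about 22% in these data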
# NOD2-RIPK2 inh: blocks binding of human NOD2 to RIPK2 | inhibition, % at 4.98 µM | O43353 | CHO BLA complementation NOD2-RIPK2, CCF4 ratio | AID 624267 | hit rate 0.38% among 360,000; in the data active = inhibition above about 21%
# TLR9-MyD88 inh: TLR9-MyD88 interaction inhibition. Q9NR96+Q99836. hit rate 0.21% among 340,000. inhibition, % at 4.98 µM. CHO BLA complementation TLR9-MyD88, CCF4 FRET ratio;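 active = inhibition above the mean over all tested compounds plus 3 SD, cut at about 21% in these data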
# Target sequence (Q99836 whole entry, looked up): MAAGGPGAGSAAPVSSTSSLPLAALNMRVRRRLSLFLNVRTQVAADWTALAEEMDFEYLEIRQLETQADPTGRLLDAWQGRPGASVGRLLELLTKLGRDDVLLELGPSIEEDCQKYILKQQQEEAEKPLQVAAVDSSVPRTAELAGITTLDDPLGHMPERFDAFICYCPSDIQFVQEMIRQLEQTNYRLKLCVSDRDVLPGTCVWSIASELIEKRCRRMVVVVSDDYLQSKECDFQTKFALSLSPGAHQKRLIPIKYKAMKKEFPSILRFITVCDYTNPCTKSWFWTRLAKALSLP
# Target sequence (Q9NR96 whole entry, looked up): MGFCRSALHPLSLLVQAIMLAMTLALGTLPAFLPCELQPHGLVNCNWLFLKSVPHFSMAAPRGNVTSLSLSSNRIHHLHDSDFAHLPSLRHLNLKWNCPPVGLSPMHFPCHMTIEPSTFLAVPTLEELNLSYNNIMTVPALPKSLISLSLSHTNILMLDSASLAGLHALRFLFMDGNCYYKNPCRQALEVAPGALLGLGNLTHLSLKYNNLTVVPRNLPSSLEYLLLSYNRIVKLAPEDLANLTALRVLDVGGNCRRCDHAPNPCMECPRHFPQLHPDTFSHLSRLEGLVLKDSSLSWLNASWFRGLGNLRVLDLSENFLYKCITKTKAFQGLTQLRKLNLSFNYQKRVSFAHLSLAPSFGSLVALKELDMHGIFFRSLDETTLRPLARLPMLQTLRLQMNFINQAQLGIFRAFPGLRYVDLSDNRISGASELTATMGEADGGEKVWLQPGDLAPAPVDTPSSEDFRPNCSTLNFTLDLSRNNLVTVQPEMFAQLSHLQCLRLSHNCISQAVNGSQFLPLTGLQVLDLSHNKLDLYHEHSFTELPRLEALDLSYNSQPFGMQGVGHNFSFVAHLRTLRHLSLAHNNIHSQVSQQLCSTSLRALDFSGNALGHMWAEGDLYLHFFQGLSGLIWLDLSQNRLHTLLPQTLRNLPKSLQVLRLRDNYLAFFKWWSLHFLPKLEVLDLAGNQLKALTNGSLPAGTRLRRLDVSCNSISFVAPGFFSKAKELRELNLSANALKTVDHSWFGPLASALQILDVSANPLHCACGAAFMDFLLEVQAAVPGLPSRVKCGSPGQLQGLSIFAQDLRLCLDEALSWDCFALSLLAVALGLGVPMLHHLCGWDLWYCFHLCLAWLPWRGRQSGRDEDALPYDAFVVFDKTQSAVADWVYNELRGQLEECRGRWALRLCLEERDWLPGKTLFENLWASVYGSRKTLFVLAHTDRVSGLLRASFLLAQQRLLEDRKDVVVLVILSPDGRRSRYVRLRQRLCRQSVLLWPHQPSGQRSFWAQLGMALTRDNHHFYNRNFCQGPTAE
# PRMT1 FP inh: blocks human protein arginine methyltransferase 1 | hit rate 1.3% among 370,000 | AID 652257 | inhibition, % at 2.79 µM | Q99873 | recombinant PRMT1, activity-based probe fluorescence polarization;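 active = inhibition above about 21% made by adding two undisclosed values, limit read from the data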
# Granule exo inh: blocks lytic granule exocytosis | TALL-104 LAMP-1 surface exposure, flow cytometry; cells stimulated with thapsigargin and PMA | inhibition, % at 10 µM | hit rate 0.66% among 360,000;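 active = inhibition above about 55%, limit read from the data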
# TLR4-MyD88 BLA: inhibitors of human TLR4-MyD88 binding; HeLa CL3-4 TLR4/MyD88 BLA complementation, FRET ratio; inhibition, % at 8.4 µM; hit rate 0.18% among 200,000; AID 861; in the data active = inhibition above about 25%
# NOD2-RIPK2 conf: NOD2-RIPK2 interaction inhibition confirmed; shares compounds with NOD2-RIPK2 inh; CHO cells, NOD2-RIPK2 BLA complementation, CCF4 FRET; inhibition, % at 4.98 µM; hit rate 70% among 1,200;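 active = mean inhibition across replicates above a set limit taken from the earlier primary screen, cut at about 21% in these data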
# BLA counter: counter-screen for NOD2-RIPK2 interaction inhibitors: BLA reporter. shares compounds with NOD2-RIPK2 inh. CHO BLA reporter, CCF4 FRET ratio, counterscreen. inhibition, % at 4.98 µM. hit rate 57% among 1,200. AID 624371;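 active = mean inhibition above the low-control mean inhibition plus three low-control SD, cut at about 11% in these data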
# Numbers stand for hits; n = inactive; x = not tested or not shown.
SMILES,ABHD5 PLIN5 PPI,NOD2-RIPK2 inh,TLR9-MyD88 inh,PRMT1 FP inh,Granule exo inh,TLR4-MyD88 BLA,NOD2-RIPK2 conf,BLA counter
CCOCCCNC(=O)c1ccc2c(c1)N=C(CC)c1cc(Br)ccc1S2,n,28,n,n,n,n,n,n
CC/C=C/C(=O)N1CC2(CC(c3cccc(NC(=O)CCCCC)c3)=NO2)C[C@H]1C(N)=O (stereo not given in full),n,n,n,n,n,x,x,x
Cc1nn(-c2ccc(Cl)cc2)c(=O)c2ccccc12,n,n,n,n,n,n,x,x
O=C(Nc1ccc(S(=O)(=O)N2CCCC2)cc1)c1ccc([N+](=O)[O-])o1,n,23,n,x,n,x,27,21
C/C(=N\Nc1ccc([N+](=O)[O-])cc1)c1cccc(N)c1,n,24,n,n,n,n,n,21
Cc1ccc(Cl)cc1N(CC(=O)Nc1cccc(N(C)S(C)(=O)=O)c1)S(C)(=O)=O,n,n,n,n,n,n,x,x
CCCCCn1c(C)c(CC(=O)Nc2ccc(Oc3cccnc3)c(C)c2)c2ccccc21,x,x,x,n,x,x,x,x
O=C(N[C@H](C(=O)N1CCC[C@H]1C(=O)NC1CCCC1)c1ccccc1)c1ccc(Cl)c(Cl)c1,x,x,x,n,x,x,x,x
Cc1ccccc1C(=O)N[C@H](C(=O)N1CCC[C@H]1C(=O)NCCc1ccccc1Cl)C(C)C,x,x,x,n,x,x,x,x
COc1ccccc1N(C)S(=O)(=O)c1ccc(C(=O)OCC(N)=O)cc1,n,50,n,n,n,n,n,n
CCOc1ccccc1C(=O)Oc1cc(C)[nH]c(=O)c1[N+](=O)[O-],n,97,n,n,n,x,n,n
COc1ccccc1C(=O)Nc1ccc(C)cc1C(=O)c1ccccc1,n,22,n,n,n,n,n,n
COc1ccc(CN2CCC(CNC(=O)NC3CCC(C)CC3)CC2)cc1 (stereo not given),x,x,x,n,x,x,x,x
Cc1ccc(CNS(=O)(=O)c2c(C(=O)N3CCCCCC3)c(C)n(C)c2C)cc1,n,54,n,n,n,x,n,n
NS(=O)(=O)c1ccc(N/C=C\C(=O)c2ccc3ccccc3c2)cc1,n,24,n,n,n,n,n,12
N#Cc1ccc(CN(c2ccncc2)S(=O)(=O)c2ccccc2)cc1,n,n,n,n,n,x,x,x
O=C1CC(=O)N(Cc2ccco2)C(=S)N1,n,n,n,x,n,n,x,x
O=C(Nc1cccc([N+](=O)[O-])c1)NC1CCCCN(Cc2cccc(Cl)c2)C1=O (stereo not given),x,x,x,n,x,x,x,x
CCc1cc2c(=O)nc3n(c2s1)Cc1ccccc1/C3=C(/O)c1ccccc1Cl,n,31,n,n,n,n,n,n
CC(=O)N1CCN(c2ccc(NC(=O)c3ccc([N+](=O)[O-])o3)cc2Cl)CC1,n,28,n,n,n,x,27,n
CCNC(=O)N1CCN(c2ccc(N3CCN(C(=O)NCC)[C@H](C)C3)c(C)c2)[C@@H](C)C1,x,x,x,n,x,x,x,x
Cc1c(O)ccc2cc(S(=O)(=O)c3ccccc3)c(=O)oc12,n,34,n,n,n,x,33,58
Cc1ccc(Nc2nc(N)c([N+](=O)[O-])c(NCc3ccco3)n2)cc1,n,25,n,n,n,n,n,n
COC(=O)[C@]12C[C@H](CC(=O)N3CCN(C(=O)c4ccco4)CC3)C(=O)N(Cc3ccccc3)C1=C[C@H](C(C)(C)C)O[C@@H]2C,x,x,x,n,x,x,x,x
O=C(COc1ccc(S(=O)(=O)N2CCOCC2)cc1Cl)NCC1CCCO1 (stereo not given),n,46,n,n,n,x,n,n
SMILES,ABHD5 PLIN5 PPI,NOD2-RIPK2 inh,TLR9-MyD88 inh,PRMT1 FP inh,Granule exo inh,TLR4-MyD88 BLA,NOD2-RIPK2 conf,BLA counter
COc1ccc(C(C(=O)Nc2ccc3c(c2)OCCO3)n2c(=O)c(-c3cc4ccccc4[nH]3)nc3ccccc32)cc1 (stereo not given),n,45,x,n,n,x,43,65
COC(=O)C(NS(=O)(=O)c1ccc(C)cc1)c1ccccc1 (stereo not given),n,n,n,n,n,n,x,x
COc1ccc(-n2c(SCC(=O)Nc3ccc4c(c3)OCCO4)nnc2-c2ccccc2)cc1,x,x,x,n,x,x,x,x
COc1ccc(NC(=O)C(c2ccc(C(F)(F)F)cc2)n2c(=O)c(-c3cc4ccccc4[nH]3)nc3ccccc32)cc1 (stereo not given),n,41,x,n,n,x,38,64
COc1ccc(C2CC(=O)C(c3ccc(C(C)=O)cc3)=CN2Cc2ccccc2)cc1 (stereo not given),x,x,x,n,x,x,x,x
Cc1ccccc1/C=N/n1c(-c2cc(-c3ccccc3)n[nH]2)n[nH]c1=S,n,n,n,n,n,x,x,x
Cc1ccc(S(=O)(=O)NCCN2CCOCC2)c(C)c1C,n,72,n,n,n,n,n,n
CCCCn1c2nc3ccccc3nc2c2c(=N)oc(C)nc21,n,n,n,n,n,x,x,x
COc1cc(C=C2CN(C)C(=O)C2=O)ccc1O,n,n,n,n,n,x,x,x
Cc1cc(C)c(NC(=O)C2CCN(c3cnccn3)CC2)c(C)c1,n,28,n,n,n,n,n,n
O=C1CC2(CCN(C(=O)COc3ccc(Cl)cc3)CC2)Oc2ccccc21,n,n,n,n,n,x,x,x
O=Nc1c(O)[nH]c2ccc(Cl)c(Cl)c12,n,28,n,n,n,x,26,15
CCCCN1C[C@H](Cc2ccccc2)[C@@H](CC(=O)NC)C1=O,n,n,n,n,n,x,x,x
CS(=O)(=O)c1ccc(C(=O)OCc2nnc(-c3ccccc3)o2)cc1[N+](=O)[O-],n,21,n,n,n,n,55,n
COc1ccc(COc2cc(-c3cccc(OC)c3)nc3ccc(N)cc23)cc1,n,31,n,n,n,n,n,15
O=C(Nc1ccc(Cc2ccncc2)cc1)c1ccc([N+](=O)[O-])o1,n,21,n,n,n,x,32,16
Cc1ccccc1C(=O)N[C@@H](Cc1cccnc1)C(=O)N1CCC[C@H]1C(=O)NCCc1ccccc1Cl,x,x,x,n,x,x,x,x
CC(C)(C)[C@H](N)C(=O)N[C@H]1CCC2C3CC=C4C[C@@H](O)CC[C@]4(C)C3CC[C@@]21C (stereo not given in full),n,21,n,n,n,x,22,n
O=C(O)[C@@H]1C[C@@H](O)CN1,x,x,x,n,x,x,x,x
CCCCCNC(=O)C(c1ccc(-c2ccccc2)cc1)n1c(=O)c(-c2cc3ccccc3[nH]2)nc2ccccc21 (stereo not given),n,25,x,n,n,x,37,64
